Active and inactive are the calls of the source. How the source made its calls: active means hit-call score of the fitted dose curve at least 0.9, where 1 is the maximum; inactive means score below 0.9.

This assay can be described thus: CEETOX_H295R_DOC: CeeTox H295R High-throughput Steroidogenesis Assay for DOC (AID 2283439). The note with it: actives raise or lower the signal. The protocol:
CEETOX_H295R is a cell-based, multiplexed-readout assay that uses H295R, a human adrenal gland cell line, with measurements taken at 48 hours after chemical dosing in a 96-well plate.CEETOX_H295R_DOC is one of 23 assay component(s) measured or calculated from the CEETOX_H295R assay. It is designed to make measurements of hormone induction, a form of inducible reporter, as detected with absorbance signals by HPLC-MS-MS technology.Data from the assay component CEETOX_H295R_DOC was analyzed into 1 assay endpoint. This assay endpoint, CEETOX_H295R_DOC, was analyzed with bidirectional fitting relative to DMSO as the negative control and baseline of activity. Using a type of inducible reporter, gain or loss-of-signal activity using HPLC-MS-MS was used to understand synthesis of 11-Deoxycorticosterone in H295R cell line at 48hr of chemical exposure. To generalize the intended target to other relatable targets, this assay endpoint is annotated to the steroid hormone intended target family, where the subfamily is glucocorticoids.
Cell culture and media preparation procedures were conducted in accordance with OECD Test No. 456 guidelines, with minor modifications. H295R cells (ATCC CRL-2128) were expanded for 5 passages and frozen in batches in liquid nitrogen. Prior to the steroidogenesis assay, H295R cells were thawed and passed at least 4 times. The maximum passage was 10. Cells were maintained in a 1:1 mixture of DMEM/F12 supplemented with 5ml/L ITS+ Premix (BD Bioscience) and 12.5 ml/L Nu-Serum (BD Bioscience). After seeding cells into 96-well plates at 50-60% confluency, cells were allowed to adhere overnight. Prior to chemical testing, culture medium was replaced with 175 uL medium containing 10 uM forskolin to stimulate steroidogenesis for 48 hours. Following prestimulation, forskolin medium was replaced with medium containing test chemical solubilized in DMSO (ensuring a final concentration of 0.1% DMSO). Test chemicals were incubated for 48 hours, then the medium was removed and split into 2 vials containing approximately 75uL each, and stored at -80 C prior to hormone analysis. For steroid quantification, media samples were shipped to OpAns, LLC (Durham, NC) on dry ice, and samples were thawed to room temperature prior to liquid-liquid extraction. Steroid hormones were extracted from media samples using methyl tertbutyl ether (MTBE). An extra derivatization with dansyl chloride was included for estrogen (estrone and estradiol) detection only. Steroid hormones were separated by HPLC, eluted using a reverse phase C18 gradient with electrospray positive ionization, followed by quantification by tandem mass spectrometry (MS/MS). Data were acquired on a MassHunter Workstation Acquisition version B03.01 (Agilent Technologies, Inc.) and processed using MassHunter Quantitative Analysis for QQQ. Accuracy was determined for each hormone analyte from 3 standards to determine upper and lower limits of quantification (ULOQ and LLOQ, respectively) using a 7-point standard curve. Precision and accuracy of the extraction and quantification methods were calculated as the percent relative standard deviation (%RSD) of the spiked standards and percent spiked standard recovered, respectively. […] Test medium was removed following chemical exposure, and cell viability was evaluated in the same wells by MTT. MTT procedures were as follows: after removal of test medium, 500 uL of 0.5 mg/ml of 3-[4,5-dimethylthiazol-2-y]2,5-diphenyltetrazoliumbromide solution was added to the cells. Following a 4-hour incubation at 37 C and 5% CO2 to allow formazan-crystal formation, the MTT solution was removed and blue formazan salt crystals were solubilized using 500uL anhydrous isopropanol with shaking for 20 minutes. Absorbance was read at 570 and 650nm using a Packard Fusion microplate reader. Background correction of absorbance units was used to determine percent change relative to controls. […]
Regarding `CCN1CN(CC)CN(CC)C1`, the result was inactive.

Consider `C=CC(=O)OCCCCCCOC(=O)C=C`, for which the call was inactive.

Regarding `COc1ccc(-c2coc3cc(O)cc(O)c3c2=O)cc1`, the AC50 was 5000 nM (active).

Turning to `O=C(O)c1cc(O)c2ccccc2c1O`, the half-maximal activity concentration (AC50) is 445 nM (active).

Regarding `CC(C)(C)NC(=O)[C@H]1CC[C@H]2[C@@H]3CC[C@H]4NC(=O)C=C[C@]4(C)[C@H]3CC[C@]12C`, the concentration at half-maximal activity (AC50) was 13500 nM (active).

Consider `CC(C)(c1ccccc1)c1ccc(Nc2ccc(C(C)(C)c3ccccc3)cc2)cc1`, for which the AC50 was 820 nM (active).

For `O=C(OCc1ccccc1)c1ccc(O)cc1`, the AC50 was 42700 nM (active).

In the case of `CCOC(=O)C1=NN(c2ccc(Cl)cc2Cl)C(C)(C(=O)OCC)C1` (stereo unspecified), the compound was called inactive.

Regarding `C=C[C@@]1(C)CC(=O)[C@]2(O)[C@@]3(C)[C@@H](O)CCC(C)(C)[C@@H]3[C@H](O)[C@H](OC(C)=O)[C@@]2(C)O1`, the half-maximal activity concentration (AC50) was 418 nM (active).

`COc1ccc(C(=O)c2ccccc2)c(O)c1`: the result was inactive.

Take `CN(C)c1ccc2nc3ccc(=[N+](C)C)cc-3sc2c1`: the AC50 is 598 nM (active).

Broadly, the AC50 is the midpoint of the concentration-response curve, whichever way the signal moves.
